An excerpt weighted towards active compounds, which were near 12% of everything screened.
AMA1-RON2 inh: qHTS for Inhibitors of AMA1-RON; Towards Development of Antimalarial Drug Lead: Primary Screen | Plasmodium falciparum AMA1 (3D7) - RON2 peptide interaction | AlphaScreen AMA1-biotinylated RON2 peptide binding | 0.2% of 360,000 active | Potency, µM (titrated, usually from 58.2 µM), for inactives: top-dose activity change, negative = inhibition, most hits filed as inhibitors;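 further: 0% = vehicle wells and -100% = peptide control; nearly all actives have a fitted effect of over 45% in size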
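AMA1 (3D7) with his tag at 25 nM final met compounds first, then biotinylated RON2 peptide at 25 nM; detection used donor plus acceptor beads, 10 µg/mL apiece, read by AlphaScreen after 30 min at room temperature.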
Pf growth 96h: Primary qHTS for delayed death inhibitors of the malarial parasite plastid, 96 hour incubation; P. falciparum luciferase reporter growth, 96 h; Potency, µM (highest dose often 28.7 µM), for the others: at the highest dose activity change, negative = inhibition, usual class: inhibitors; 6.9% of 320,000 active; AID 504834, 2011; further: on the % scale 0 is the no-effect control and ±100 the full control effect
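Parasite growth measured via integrated firefly luciferase reporter in P. falciparum. Infected erythrocytes at 2% hematocrit, 0.05% parasitemia final were treated 96 hours at 37 C under 5% CO2, and luminescence was read.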
SARS PLP yeast: qHTS of Yeast-based Assay for SARS-CoV PLP; S. cerevisiae expressing SARS-CoV PLpro, growth rescue; AID 485353, 2010; Potency, µM (top dose mostly 32.9 µM), without a hit: at the highest dose activity, positive = growth rescue, actives largely listed as activators; 0.19% of 330,000 active; calls by dose curve; further: 0% is about no effect; nearly all actives have a fitted effect of over 55% in size
Pf growth 48h: Primary qHTS for delayed death inhibitors of the malarial parasite plastid, 48 hour incubation; P. falciparum luciferase growth in erythrocytes, 48 h; Potency, µM (series often up to 28.7 µM), for the others: at the highest dose activity change, negative = inhibition, usual class: inhibitors; 5.9% of 310,000 active; AID 504832, 2011; further: on the % scale 0 is the no-effect control and ±100 the full control effect
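Luciferase-expressing parasites in RBCs, 2% Hct / 0.1% parasitemia final; RPMI 1640 + 0.5% Albumax; 37 C, 5% CO2, one generation; luminescence read-out, lower signal = inhibition.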
NS1 function inh: qHTS Assay for Inhibitors of Influenza NS1 Protein Function; Potency, µM (series often up to 46.1 µM), without a hit: at the top dose activity, positive = more growth; 0.4% of 270,000 active; AID 2326, 2010; calls by dose curve; further: actives are rising curves; nearly all actives have a fitted effect of over 50% in size
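Read-out: OD600 growth recovery of NS1-expressing budding yeast. Cells grown overnight at 30C in -URA glucose medium, washed, resuspended and diluted 1:100 in 2% galactose assay medium, pH 6.0. Same strain lacking NS1 served as positive control.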
HCV inh: qHTS Assay for Inhibitors of Hepatitis C Virus (HCV); AID 651820, 2012; 3.4% of 340,000 active; Potency, µM (highest dose often 41.8 µM), for the others: at the top dose activity change, negative = inhibition, most hits filed as inhibitors; Huh7.5.1 HCVcc-Cre infection, luciferase reporter, 44 h; further: on the % scale 0 is the no-effect control and ±100 the full control effect
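Cells seeded at 1,000/well and cultured 4 h, then compounds added followed by HCVcc-Cre virus (~0.5 moi). After 44 h further culture, luciferase substrate was added, plates held 15 min at room temperature, and luminescence read for 15 sec.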
* hit, by the source's call; ? = inconclusive; . = not tested or not shown; [ ] = another dose, or the depositor's remark. Unless noted, the call rests on the fitted dose curve; in most records, active means well fitted curve in the direction sought with a large enough effect; inconclusive means small, poorly fitted or top-dose-only effect, or another doubt; inactive means no such curve, though single readings can be large; an effect the other way counts as inactive or inconclusive. Potency means the concentration at half of the fitted maximal effect.

SMILES	AMA1-RON2 inh	Pf growth 96h	SARS PLP yeast	Pf growth 48h	NS1 function inh	HCV inh
CC(C)CCNC(=O)[C@@H](Cc1ccccc1)NC(=O)CC[C@H]1O[C@@H](n2ccc(=O)[nH]c2=O)[C@H](O)[C@@H]1O	19%	.	.	.	.	.
Cc1cccc(CN2CCC(Oc3ccc(C(=O)N4CCCC4)cc3)CC2)n1	28%	2.3µM*	-4%	?	1%	31%
CN(CC(=O)Nc1cccc(F)c1)C(=O)CCNC(=O)c1ccco1	18%	17%	5%	?	.	16%
COc1ccccc1CNC(=O)C(CC(C)C)NC(=O)C1CCC(C)CC1 (configuration not stated)	36%	13µM*	5%	.	7%	2%
COC(=O)C1CSC(C(=O)OC)N1C(=O)CN1CCN(c2ccccc2)CC1 (configuration not stated)	-6%	?	4%	-5%	1%	0%
CC(=O)c1ccc(OCC(C)C)c(CN2CCCCC2)c1	4%	3.7µM*	12%	-3%	0%	17%
O=C(c1cc(COc2c(F)cccc2F)on1)N1CCC(c2ccccc2F)C1 (configuration not stated)	-16%	9.3µM*	-1%	20%	5%	-10%
COc1ccc(C2C(Oc3ccccc3C)C(=O)N2Cc2ccc(F)cc2)cc1OC (configuration not stated)	-2%	10%	-9%	?	6%	6%
O=C(/C=C/c1ccc(OCCCF)cc1)Nc1ccnc(-c2ccncc2)n1	-5%	13µM*	1%	13µM*	.	?
Cc1ccc(S(=O)(=O)N2CCOCC2)cc1C(=O)NC1CCSc2ccccc21 (configuration not stated)	-4%	2%	1%	-19%	-13%	-3%
COc1cc(/C=C(/C#N)c2nc3ccccc3[nH]2)ccc1OCC(=O)Nc1ccccc1C(C)C	1%	9.3µM*	-2%	?	3%	?
CCOC(=O)C1=C(C)N=c2s/c(=C/c3ccc(OCC(=O)O)cc3)c(=O)n2C1c1ccc(OC)cc1OC (configuration not stated)	-3%	1.2µM*	-6%	0.47µM*	4%	22%
CCO[C@@H]1OC(C(=O)Nc2ccccc2)=C[C@H](c2ccc3c(c2)OCO3)[C@H]1CCCO	-3%	?	0%	-47%	-4%	0%
Cc1ccc(-n2ncc3c(N4CCC(C(N)=O)CC4)ncnc32)c(C)c1	32%	.	0%	4%	-15%	14%
CN(CC(=O)NCc1ccc(Cl)cc1)S(=O)(=O)c1cccc2nsnc12	-12%	?	-4%	20%	-11%	-17%
COc1cc(OC)c2c(N)c(C#N)c(C(F)(F)C(F)(F)F)nc2c1	0%	42%	9%	.	-2%	3%
CN(C)c1ccc(C(=O)c2ccc(O)cc2O)cc1	?	352%	-34%	250%	24%	-21%
C=CCn1c(SCc2c(C)noc2C)nc2ccccc2c1=O	-2%	13µM*	-9%	.	-65%	3%
Cc1ccc(-n2nc3c(N4CCC(C(=O)NCc5cccc(F)c5)CC4)nnc(C)c3c2C)cc1	?	4.1µM*	-2%	?	8%	-2%
C=CCNC(=O)c1c(N)n(CCN2CCOCC2)c2nc3ccccc3nc12	2%	40%	-2%	-15%	-4%	6%
CC(=O)N/N=C(\C)c1cccc(C(F)(F)F)c1	26%	2%	0%	?	3%	12%
Cc1ccc(-n2c3c(cc(C(=O)NCCCN4CCOCC4)c2=O)C(=O)CC(C)(C)C3)cc1	1%	0.83µM*	-10%	2%	15%	0%
O=C(Nc1ccccc1C(F)(F)F)c1cc(-c2ccco2)on1	21%	7%	-2%	36%	1%	-11%
COc1ccc(-c2ccc(C(=O)NCc3ccc(N(C)C)cc3)c3occc23)c(C)c1	8.9µM*	.	.	.	.	.
NC(=O)C1CCN(c2cc(Cl)nc(N)n2)CC1	0%	24%	3%	0%	.	6%

From PubChem BioAssay
